Measured values reported in PubChem BioAssay AID504339 (National Center for Advancing Translational Sciences (NCATS), 2011).
About 17,000 (4.4%) of roughly 390,000 compounds were called active. Entries that show only a call come without a potency. Inconclusive results (about 8%) are left out. The call rests on the fitted dose curve; in most records, active means well fitted inhibition curve with a large enough effect; inconclusive means small, poorly fitted or top-dose-only effect; inactive means no such curve, though single readings can be large or run the other way. The full list was thinned out, with actives kept by preference.

target: Lysine-specific demethylase 4A (Homo sapiens) (UniProt O75164); assay: qHTS Assay for Inhibitors of JMJD2A-Tudor Domain; conditions: AlphaScreen JMJD2A-Tudor / H3K4me3 peptide binding; series mostly up to 114 µM; further: nearly all actives have a fitted effect of over 50% in size
Sequence (O75164 whole entry, looked up, the tested form may be a part): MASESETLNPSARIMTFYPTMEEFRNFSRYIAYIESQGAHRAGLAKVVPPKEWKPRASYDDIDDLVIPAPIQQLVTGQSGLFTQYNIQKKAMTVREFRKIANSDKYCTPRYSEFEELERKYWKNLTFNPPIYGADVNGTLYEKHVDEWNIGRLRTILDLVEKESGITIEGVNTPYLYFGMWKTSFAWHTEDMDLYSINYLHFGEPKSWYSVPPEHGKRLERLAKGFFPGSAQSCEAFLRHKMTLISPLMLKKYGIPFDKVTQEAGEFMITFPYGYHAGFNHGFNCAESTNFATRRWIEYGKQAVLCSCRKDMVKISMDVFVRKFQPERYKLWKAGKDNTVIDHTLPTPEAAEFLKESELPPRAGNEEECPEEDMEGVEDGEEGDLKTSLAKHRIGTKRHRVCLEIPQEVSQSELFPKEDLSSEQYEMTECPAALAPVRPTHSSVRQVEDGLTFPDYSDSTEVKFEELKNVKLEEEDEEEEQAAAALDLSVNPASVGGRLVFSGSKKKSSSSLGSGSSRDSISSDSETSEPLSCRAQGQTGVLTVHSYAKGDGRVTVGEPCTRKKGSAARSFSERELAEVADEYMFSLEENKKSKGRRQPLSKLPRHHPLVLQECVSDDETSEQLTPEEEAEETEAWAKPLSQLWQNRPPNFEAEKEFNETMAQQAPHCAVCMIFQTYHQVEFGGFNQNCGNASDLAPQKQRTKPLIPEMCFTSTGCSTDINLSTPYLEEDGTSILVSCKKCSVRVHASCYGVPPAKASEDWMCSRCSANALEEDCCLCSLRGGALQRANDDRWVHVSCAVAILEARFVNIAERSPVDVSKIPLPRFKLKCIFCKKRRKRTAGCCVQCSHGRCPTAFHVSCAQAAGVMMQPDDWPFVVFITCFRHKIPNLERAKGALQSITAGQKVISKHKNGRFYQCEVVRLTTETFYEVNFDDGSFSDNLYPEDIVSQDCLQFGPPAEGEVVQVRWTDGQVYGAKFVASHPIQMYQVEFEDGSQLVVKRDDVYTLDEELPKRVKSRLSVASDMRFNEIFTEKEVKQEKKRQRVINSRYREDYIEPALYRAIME
Potency means the concentration at half of the fitted maximal effect.

SMILES	Potency
COc1ccc(-c2cc(C(=O)Nc3sc4c(c3C(N)=O)CCCC4)no2)cc1	inactive
Cc1cc(C(=O)NNC(=S)NC(C)c2ccccc2)cs1 (centres undefined)	inactive
CCOC(=O)C(Sc1ncc(C#N)c(N)n1)C(C)C (centres undefined)	44.7 µM (active)
COc1ccc(C)cc1Nc1nc2ccccc2c2nnc(C)n12	inactive
CCc1ccc2ncc3c(-c4ccc(C)cc4)nn(CC(=O)NCc4ccccc4)c3c2c1	inactive
CCOC(=O)C1CCCN(S(=O)(=O)c2cc(-c3cc(C)no3)ccc2OC)C1 (centres undefined)	inactive
CCOC(=O)c1c(NC(=O)CSc2nnc(Cc3csc(N)n3)n2C)sc(C)c1C	39.8 µM (active)
CC(OC(=O)c1cc2ccccc2o1)C(=O)Nc1ccc(N2CCOCC2)cc1 (centres undefined)	inactive
CCOc1ccc(Nc2c(S(=O)(=O)c3ccccc3)cnc3ccccc23)cc1	inactive
COc1ccc(Cl)cc1C(=O)Nc1ccc(N(C)C(C)=O)cc1	inactive
Cc1ccc(NC(=O)c2ccc(CSc3ncnc4nc[nH]c34)cc2)c(C)c1	inactive
Cc1ccc(C(=O)N/C(=C/c2cccs2)C(=O)NCC2CCCO2)cc1 (centres undefined)	inactive
Cn1c(SCc2c(F)cccc2Cl)nnc1-c1cnccn1	79.4 µM (active)
CC(C)(C)OC(=O)N1CCC(c2c(C(=O)NCc3ccccn3)cnn2-c2ccc(F)cc2)CC1	inactive
COc1ccc(-c2cc(-c3ccccc3)nc3c2COc2ccc(Cl)cc2-3)cc1	inactive
Oc1ccccc1/C=N/n1c(-c2cccs2)n[nH]c1=S	22.4 µM (active)
Cc1ccc(-n2c(N)c(C(=O)N3CCOCC3)sc2=S)c(C)c1	35.5 µM (active)
CSc1ncc(Cl)c(C(=O)Nc2ccc(S(=O)(=O)N3CCCC(C)C3)cc2)n1 (centres undefined)	inactive
CCOc1ccccc1CNC(=O)c1ccc(-n2c(C)cc3c2CCC(C)C3)cc1 (centres undefined)	inactive
CC(C)C[C@H](NC(=O)N1CC(=O)Nc2ccccc21)C(=O)N[C@H](Cc1ccccc1)C(=O)O	inactive
COC(=O)CCNc1ccc2c(c1)OCCO2	inactive
COc1cc2c(cc1OC)C(c1ccccc1Br)NC(=O)C2 (centres undefined)	inactive
Cc1ccc(Cn2cc(CCC(=O)NCc3ccc(OC(C)C)cc3)c3ccccc32)cc1	inactive
Cc1cc(/C=C(/C#N)C(=O)Nc2ccc(Cl)cc2)c(C)n1-c1cccnc1	inactive
CC1(C)CC(N2CCN(C(c3ccccc3)c3ccccc3)CC2)=CC(=[N+]2CCCCC2)C1	25.1 µM (active)

SMILES	Potency
O=C(CCn1c(=O)c2sccc2n(Cc2ccc(F)cc2)c1=O)NCc1ccc2c(c1)OCO2	inactive
COc1ccc(-c2nc(SCC(=O)N3CCOCC3)n[nH]2)cc1	inactive
Cc1ccc(S(=O)(=O)N/N=C\c2cc3c(cc2[N+](=O)[O-])OCO3)cc1	inactive
O=C(COc1ccccc1)OCc1cc(=O)n2nc(-c3cccs3)sc2n1	inactive
CCOC(=O)c1ccc(NC(=O)c2ncn(-c3ccccc3)n2)cc1	inactive
O=C(CN1C(=O)COc2ccccc21)Nc1ccc(F)cc1	50.1 µM (active)
O=C(NCc1ccccc1)c1ccc2c(c1)nc1n2CCCCC1	inactive
C/C=C/c1ccc(OCC(=O)NNC(=O)CN(C)S(=O)(=O)c2ccc(C)cc2)c(OC)c1	inactive
CCc1nn(CC(=O)N2CCN(c3cccc(C(F)(F)F)c3)CC2)c(=O)c2cc3occc3n12	inactive
COc1ccc(-c2nc3ccccc3s2)cc1NC(=O)COc1ccccc1C	inactive
C=CCn1c(COc2cccc3cccnc23)nnc1SCC(=O)OC	inactive
O=C1C(Cl)=C(Oc2ccccc2)C(=O)c2ccccc21	1 µM (active)
CCC(C)NC(=O)Cn1c(=O)n(-c2ccc(Cl)cc2)c(=O)c2c3c(sc21)CCCC3 (centres undefined)	inactive
Cc1ccc(C(=O)O)cc1-c1ccc(/C=C2\SC(=O)N(CC(=O)Nc3ccc4c(c3)OCO4)C2=O)o1	35.5 µM (active)
Cc1cccc(N2CCN(C(=O)c3cnc(N4CCCC4)nc3C)CC2)c1C	inactive
CC(=O)c1c(C)n(-c2ccc(C)cc2)c2ccc(O)cc12	inactive
CCOCCCNC(=O)c1c(NC(=O)c2nc(SC)ncc2Cl)sc2c1CCCC2	inactive
Cc1ccc(C)n1-c1nnc(N2CCC(C(=O)NCc3ccccc3Cl)CC2)s1	inactive
Cc1cccc(C2c3[nH]c4ccccc4c3CCN2C(=O)c2cc(-c3cccn3C)n[nH]2)n1 (centres undefined)	56.2 µM (active)
Cc1ccc(-c2cn3c(n2)sc2cc(C(=O)NCc4cccs4)ccc23)c(C)c1	inactive
CN(C)c1cc[n+](Cc2ccccc2)cc1	inactive
Cc1ccc(-c2nc(Cn3c(=O)cc(-c4ccccc4)c4c(C)nn(C)c43)c(C)o2)cc1	inactive
CSCc1ccc(C(=O)Nc2cc(C)cc(C)c2)cc1	inactive
Cc1c(Cl)cccc1NC(=O)C1CCCN(c2ncnc3onc(C)c23)C1 (centres undefined)	inactive
CC(C)(C)OC(=O)C1=C(CO)CS[C@@H]2[C@H](NC(=O)Cc3ccccc3)C(=O)N12	inactive

SMILES	Potency
C=CCn1c(COc2ccccc2C)nnc1SCC(=O)O	inactive
COc1ccc(CCNC(=O)c2cc(=O)c3c(C)cc(C)cc3o2)cc1OC	inactive
CCOc1ccc(C(=O)c2cn(Cc3ccc(F)cc3)c3ccc(F)cc3c2=O)cc1	inactive
CN(Cc1cncn1C)c1ncnc2ccc(-c3ccc4c(c3)OCO4)cc12	inactive
CCOC(=O)c1ccc(NC(=O)c2nc[nH]c2C(=O)NCc2ccccc2)cc1	inactive
O=C(CNC(=O)COc1ccccc1)NCCc1ccccn1	inactive
Cc1ccc(CNC(=O)c2c(O)nc3c(C)cccn3c2=O)cc1	inactive
Cc1cc([N+](=O)[O-])ccc1NS(=O)(=O)c1ccccc1	inactive
CCCCOc1ccc(CNC(=O)c2ccc3c(c2)N(C)C(=O)C2CCCCN32)cc1 (centres undefined)	inactive
O=C(Nc1cccc2cccnc12)C(F)(F)F	inactive
CCCCN(C)CCC(=O)Nc1ccc(Cl)cc1	inactive
Cn1nnnc1SCCCNCc1ccc(Cl)cc1	inactive
Cc1cccn2c(=O)c3cc(C(=O)NC(C)c4ccccc4)c(=N)n(CCCO)c3nc12 (centres undefined)	inactive
O=C(CC(=O)N/N=C\c1ccc(F)cc1)NCCc1ccccc1	inactive
COc1ccc(OCc2ccc(-c3nc(C#N)c(N4CCN(c5ccccc5)CC4)o3)o2)cc1	inactive
NNc1nc2c(Cl)cccc2s1	63.1 µM (active)
Cc1[nH]c2ccc(S(N)(=O)=O)cc2c1C	inactive
Cc1ccc(Cn2c(=O)n(-c3ccc(C)cc3)c(=O)c3c2c2cc(C)ccc2n3C)cc1	inactive
Cc1cccc(N2CCN(C(=O)CCSCc3ccccc3F)CC2)c1C	inactive
O=C(OCc1cc(=O)n2nc(C3CC3)sc2n1)c1ccccc1Cl	inactive
O=c1nc2s/c(=C\c3ccco3)c(=O)n2nc1Cc1ccccc1	50.1 µM (active)
COc1ccc2c(c1)c(=Cc1ccc(N(C)C)cc1)c1cc(-c3ccccc3)[n+](C)n12	22.4 µM (active)
COc1ccc(C(=O)N2CCC(c3nc4ccccc4o3)CC2)cc1	inactive
COc1ccc(CNC(=O)COC(=O)C(CCSC)N2C(=O)c3ccccc3C2=O)cc1 (centres undefined)	inactive
COc1ccc(-n2cnc3cc(NCc4ccco4)ccc32)cc1	50.1 µM (active)

SMILES	Potency
CCCCc1nc2ccccc2c(NC(=O)CN2CCN(C)CC2)c1CCC	0.708 µM (active)
O=S(=O)(O)c1cc2onnc2c2ccccc12	50.1 µM (active)
CCc1ccccc1NC(=O)c1ccc(F)c(S(=O)(=O)NC2CCCCCC2)c1	inactive
Cc1ccccc1OCC(=O)N(Cc1cccc(F)c1)C1CCS(=O)(=O)C1 (centres undefined)	inactive
Cc1ccc(Cl)cc1NC(=O)CCC(=O)N1CC(C)Sc2ccccc21 (centres undefined)	inactive
Oc1ccc(-c2nc3ccc(Cl)cn3c2Nc2ccc3c(c2)OCO3)cc1	inactive
O=C(CN1C(=O)/C(=C/c2ccccc2F)Sc2ccccc21)NCc1cccnc1	89.1 µM (active)
Cc1ccccc1CNC(=O)CCCn1nc(C)c2sc3ccccc3c2c1=O	inactive
CCOc1ccc(OCC)c(NC(=O)c2cc(C)nc3c2c(C)nn3-c2cccc(Cl)c2C)c1	inactive
COc1cc2ccccc2cc1C(=O)Nc1cccc(-c2nc3ccccc3o2)c1	inactive
COc1ccc(S(=O)(=O)NCC(c2ccc(N(C)C)cc2)N2CCc3ccccc32)cc1OC (centres undefined)	22.4 µM (active)
O=C(COc1ccccc1[N+](=O)[O-])N/N=C/c1ccc[nH]1	inactive
CCOCCn1ccc2c(OCC(=O)NCc3ccc(C)cc3)cccc2c1=O	inactive
Cc1cc(C)cc(NS(=O)(=O)c2ccc(-c3cc(C)no3)s2)c1	inactive
Cc1cc(C(=O)OCC(=O)Nc2nccs2)c2ccccc2n1	20 µM (active)
O=C(Nc1nonc1-c1ccc(Cl)cc1)c1ccco1	inactive
COc1ccccc1-n1cnc2cc(NS(=O)(=O)c3ccccc3)ccc21	inactive
CCCCc1nnc(NC(=O)CSc2nc(C)cc(=O)[nH]2)s1	inactive
Cc1ccccc1CSc1nc2c([nH]c3ccccc32)c(=O)n1C	inactive
Cc1ccc(-n2ccc(=O)c(C(=O)O)n2)cc1	inactive
CCOC(=O)c1c(NC(=O)CSc2nnc(CN3CCOCC3)n2C)sc2c1CCCC2	inactive
CCc1ccc(NC(=O)CSc2nc3c([nH]c4ccccc43)c(=O)n2-c2cccc(OC)c2)cc1	inactive
COc1cc(OC)cc(-c2c(-c3ccc(F)cc3)c3cc(-c4ccc5cc[nH]c5c4)ccc3n2C)c1	inactive
O=C(NCc1ccc(Cl)cc1)c1ccc2c(c1)nnn2C1CCCC1	inactive
